Reference: PubChem BioAssay
Active and inactive are the calls of the source. Unless noted, the rule behind the calls is not given here.

Columns and labels:
[1] = test system: Wnt5a (protein binding on small-molecule microarray); test: Wnt5a binders on small-molecule microarray, primary screen, biophysical, 635/667 nm fluorescence (AID 1142); conditions: 635 nm fluorescence, higher = more signal;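 note: fluorescence read at 667 nm with signal to noise per printed feature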
[2] = cell viability in Huh7 cells, primary screen, cytotoxicity control for HCV replication inhibitor project, CellTiter-Glo luminescence, basal, 48 h (AID 1143); conditions: Huh7 HCV replicon, higher = more signal, called active from +8 up or from −8 down;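 note: Huh7 hepatoma cells carrying a hepatitis C replication reporter with no stimulus; test concentration not given here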
[3] = P. aeruginosa biofilm formation inhibitors, primary screen, PAO1 strain, BacTiter-Glo luminescence, LB-PBS (AID 1144); conditions: 12 h, higher = more signal
[4] = CREB reporter modulators without forskolin, primary screen, cell-based, PC12, CRE-LacZ reporter, unstimulated (AID 1145); conditions: no forskolin, luminescence, 4.5 h, higher = more signal, called active from +8 up or from −8 down
[5] = CREB reporter modulators under forskolin, primary screen, cell-based, PC12, CRE-LacZ reporter, forskolin-stimulated (AID 1146); conditions: luminescence, 4.5 h, higher = more signal, called active from +8 up or from −8 down;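 note: PC12 cells with 6xCRE LacZ reporter stimulated by forskolin 10 µM; beta-galactosidase reporter signal reflecting CREB driven transcription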
[6] = target: Streptavidin (Streptomyces avidinii) (UniProt P22629); test: streptavidin binders on small-molecule microarray, primary screen, artefact control for SMM compound annotation, biophysical, 635/667 nm fluorescence (AID 1147); conditions: streptavidin binding, higher = more signal;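 note: signal reflects streptavidin binding to arrayed compounds as a control protein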
[7] = small-molecule binders of probe aInhba, primary screen, biochemical, small-molecule microarray, 635/667 nm fluorescence (AID 1148); conditions: higher = more signal;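 note: score merges 667nm spot fluorescence with signal-to-noise for antibody binding to printed compounds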
Torsin-1A (Homo sapiens) [8] = target: Torsin-1A (Homo sapiens) (UniProt O14656); test: torsin A binders from cell lysate, primary screen, small-molecule microarray, wild-type, 635/667 nm (AID 1149); conditions: COS7 hTOR1A-WT lysate, 635 nm fluorescence, higher = more signal
Torsin-1A (Homo sapiens) [9] = target: Torsin-1A (Homo sapiens) (UniProt O14656); test: small-molecule binders of mutant TOR1A in lysate, primary screen, cell lysate, small-molecule microarray, COS7 lysate, 635/667 nm fluorescence (AID 1150); conditions: COS7 hTOR1A mutant lysate, 635 nm fluorescence, higher = more signal;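 note: score pools 667 nm emission and signal to noise measuring lysate protein binding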
[10] = test system: Sonic hedgehog protein (Shh); test: small-molecule binders of Shh protein, primary screen, biochemical, small-molecule microarray, 635/667 nm fluorescence (AID 1151); conditions: small-molecule microarray binding, 635 nm fluorescence; higher = more signal;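 note: Shh protein binding to compounds spotted on small-molecule microarray slides; score combines spot fluorescence intensity with signal-to-noise across triplicate slides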
[11] = E. coli DRC41 culture turbidity changes, primary screen, E. coli filamentation inducer project, strain DRC41, OD650, 48 h (AID 1152);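 note: E. coli MC1000 strain DRC41 lacking acrAB efflux pump and sulA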; conditions: E. coli DRC41 (acrAB sulA), higher = more signal, called active from +8 up or from −8 down
[12] = small-molecule binders of probe aLefty1, primary screen, biochemical, small-molecule microarray, 635/667 nm fluorescence (AID 1153); conditions: higher = more signal;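 note: score merges spot fluorescence with signal-to-noise ratio from the scanned slide images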
[13] = PSAC antagonists in infected red cells, primary screen, cell-based, P. falciparum Indochina, OD700, 1 h (AID 1154); conditions: P. falciparum Indochina infected RBC osmotic lysis, higher = more signal, called active from +8 up or from −8 down
[14] = PSAC antagonists in infected red cells, primary screen, cell-based, P. falciparum Indochina, OD700, 2 h (AID 1155);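 note: lysis reports solute entry through the parasite surface anion channel PSAC; channel blockers reduce lysis of infected cells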; conditions: P. falciparum Indochina infected erythrocytes, osmotic lysis OD700; higher = more signal, called active from +8 up or from −8 down
[15] = osmotic lysis modulators in infected erythrocytes, primary screen, PSAC antagonist project, cell-based, P. falciparum Indochina, OD700, 3 h (AID 1156); conditions: higher = more signal, called active from +8 up or from −8 down
[16] = PSAC antagonists in infected red cells, primary screen, cell-based, P. falciparum Indochina, OD700, 18 h (AID 1157); conditions: P. falciparum Indochina infected erythrocytes, osmotic lysis OD700, 18 h; higher = more signal, called active from +8 up or from −8 down
[17] = modulators of S6 phosphorylation in cells, primary screen, cell-based, A549, cytoblot, luminescence, serum-stimulated (AID 1158); conditions: A549 phospho-S6 cytoblot, 5 h, higher = more signal;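 note: serum-stimulated A549 lung adenocarcinoma cells; signal is phosphorylated S6 detected by cytoblot immunostaining with HRP secondary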
[18] = target: NADPH oxidase 2 (Homo sapiens) (UniProt P04839); test: NOX2-dependent H2O2 signal modulators, primary screen, NOX inhibitor project, cell-based, HEK293-NOX2, PMA-stimulated, Amplex Red fluorescence (AID 1159); conditions: 45 min, higher = more signal, called active from +8 up or from −8 down; note: test concentration not given here
[19] = target: NADPH oxidase 4 (Homo sapiens) (UniProt Q9NPH5); test: NOX4-dependent H2O2 signal modulators, primary screen, NOX inhibitor project, cell-based, HEK293-NOX4, tetracycline-induced, Amplex Red fluorescence (AID 1160); conditions: 45 min, higher = more signal, called active from +8 up or from −8 down
[20] = target: NADPH oxidase 5 (Homo sapiens) (UniProt Q96PH1); test: NOX5-dependent H2O2 signal modulators, primary screen, NOX inhibitor project, cell-based, HEK293-NOX5, Amplex Red fluorescence (AID 1161); conditions: HEK293-NOX5, ionomycin, 45 min, higher = more signal
Sequence of NADPH oxidase 5 (Homo sapiens) (Q96PH1 whole entry, looked up): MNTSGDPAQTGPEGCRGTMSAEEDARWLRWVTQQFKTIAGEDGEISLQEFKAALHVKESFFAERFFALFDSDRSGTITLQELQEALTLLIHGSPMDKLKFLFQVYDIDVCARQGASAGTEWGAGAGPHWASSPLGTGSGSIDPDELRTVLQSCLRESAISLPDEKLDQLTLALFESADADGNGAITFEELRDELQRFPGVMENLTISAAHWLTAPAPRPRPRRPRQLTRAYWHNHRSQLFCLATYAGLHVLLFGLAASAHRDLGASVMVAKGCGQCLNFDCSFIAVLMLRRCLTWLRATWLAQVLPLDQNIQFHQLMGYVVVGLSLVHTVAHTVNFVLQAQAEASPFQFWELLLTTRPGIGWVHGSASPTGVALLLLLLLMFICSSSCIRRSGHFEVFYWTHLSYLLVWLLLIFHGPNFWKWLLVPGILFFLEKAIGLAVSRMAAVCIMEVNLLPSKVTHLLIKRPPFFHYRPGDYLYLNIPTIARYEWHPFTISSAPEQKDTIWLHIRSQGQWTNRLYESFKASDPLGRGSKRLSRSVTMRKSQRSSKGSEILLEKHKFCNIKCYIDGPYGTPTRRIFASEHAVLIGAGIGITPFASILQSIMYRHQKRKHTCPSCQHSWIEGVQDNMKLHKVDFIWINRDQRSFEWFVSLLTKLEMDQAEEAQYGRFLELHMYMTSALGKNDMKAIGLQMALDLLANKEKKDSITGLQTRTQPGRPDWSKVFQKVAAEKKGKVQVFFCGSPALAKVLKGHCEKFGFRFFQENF

Sequence of Torsin-1A (Homo sapiens) (O14656 whole entry, looked up): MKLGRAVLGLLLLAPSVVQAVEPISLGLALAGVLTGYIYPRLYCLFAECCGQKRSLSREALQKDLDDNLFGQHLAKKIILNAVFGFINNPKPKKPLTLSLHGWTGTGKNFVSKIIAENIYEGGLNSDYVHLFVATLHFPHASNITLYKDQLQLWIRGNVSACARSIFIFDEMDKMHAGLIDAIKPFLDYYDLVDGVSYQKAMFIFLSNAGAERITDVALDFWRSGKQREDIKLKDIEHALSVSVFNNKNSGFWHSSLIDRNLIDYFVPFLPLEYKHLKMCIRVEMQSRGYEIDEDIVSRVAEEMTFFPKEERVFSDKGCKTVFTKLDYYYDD
Sequence of NADPH oxidase 4 (Homo sapiens) (Q9NPH5 whole entry, looked up): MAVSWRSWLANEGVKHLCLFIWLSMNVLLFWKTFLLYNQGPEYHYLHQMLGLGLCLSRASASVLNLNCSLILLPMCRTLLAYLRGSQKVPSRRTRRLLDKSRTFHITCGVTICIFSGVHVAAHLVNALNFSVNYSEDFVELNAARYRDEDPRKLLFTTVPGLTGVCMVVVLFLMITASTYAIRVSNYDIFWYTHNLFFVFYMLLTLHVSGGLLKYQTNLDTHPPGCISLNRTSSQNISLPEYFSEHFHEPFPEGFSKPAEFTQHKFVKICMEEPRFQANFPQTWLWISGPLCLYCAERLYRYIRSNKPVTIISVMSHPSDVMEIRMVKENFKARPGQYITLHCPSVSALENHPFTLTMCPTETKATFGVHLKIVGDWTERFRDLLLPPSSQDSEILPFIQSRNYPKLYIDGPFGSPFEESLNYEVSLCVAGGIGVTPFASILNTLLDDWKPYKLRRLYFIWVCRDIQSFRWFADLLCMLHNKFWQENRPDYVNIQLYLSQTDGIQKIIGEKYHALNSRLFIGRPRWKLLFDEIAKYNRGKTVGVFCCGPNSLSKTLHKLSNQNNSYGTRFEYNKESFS
Sequence of Streptavidin (Streptomyces avidinii) (P22629 whole entry, looked up): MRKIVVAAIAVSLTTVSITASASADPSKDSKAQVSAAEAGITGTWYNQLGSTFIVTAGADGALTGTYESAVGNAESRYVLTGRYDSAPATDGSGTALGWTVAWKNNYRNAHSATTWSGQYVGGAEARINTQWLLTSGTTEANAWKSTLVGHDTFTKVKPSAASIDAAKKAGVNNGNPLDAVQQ
Sequence of NADPH oxidase 2 (Homo sapiens) (P04839 whole entry, looked up): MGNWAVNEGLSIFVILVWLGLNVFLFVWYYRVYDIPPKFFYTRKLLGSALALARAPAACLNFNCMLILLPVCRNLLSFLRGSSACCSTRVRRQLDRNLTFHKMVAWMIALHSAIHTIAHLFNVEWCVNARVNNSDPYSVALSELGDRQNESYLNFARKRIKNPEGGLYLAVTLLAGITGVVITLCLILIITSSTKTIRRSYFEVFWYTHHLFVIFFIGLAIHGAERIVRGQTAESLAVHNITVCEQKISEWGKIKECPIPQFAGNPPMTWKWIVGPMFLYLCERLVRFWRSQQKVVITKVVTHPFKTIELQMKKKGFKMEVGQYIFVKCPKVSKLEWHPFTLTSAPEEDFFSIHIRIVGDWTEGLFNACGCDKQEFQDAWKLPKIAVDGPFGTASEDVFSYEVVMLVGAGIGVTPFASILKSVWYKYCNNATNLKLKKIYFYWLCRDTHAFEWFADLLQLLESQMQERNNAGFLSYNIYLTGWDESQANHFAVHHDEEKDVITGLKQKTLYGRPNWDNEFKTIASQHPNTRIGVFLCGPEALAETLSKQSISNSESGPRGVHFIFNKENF

Structure (SMILES) | composite z-score [1] | z-score [2] | z-score [3] | z-score [4] | z-score [5] | composite z-score [6] | composite z-score [7] | composite z-score (Torsin-1A (Homo sapiens) [8]) | composite z-score (Torsin-1A (Homo sapiens) [9]) | composite z-score [10] | z-score [11] | composite z-score [12] | z-score [13] | z-score [14] | z-score [15] | z-score [16] | z-score [17] | z-score [18] | z-score [19] | z-score [20]
NC(=O)NCC#Cc1ccc2c(c1)[C@]1(C(=O)N2)[C@H](c2ccc(O)cc2)N2[C@H](c3ccccc3)[C@H](c3ccccc3)OC(=O)[C@H]2[C@@H]1C(=O)N1CCN(c2ncccn2)CC1 | 0.0724 | 0.449 (inactive) | 0.185 (inactive) | 1.21 (inactive) | 0.128 (inactive) | 0.0219 | 0.181 | -0.219 | 0.412 | -0.37 | 0.642 (inactive) | 0.266 | 1.36 (inactive) | 0.747 (inactive) | 0.458 (inactive) | 0.565 (inactive) | -0.0168 | 1.06 (inactive) | 0.478 (inactive) | 1.68
COC(=O)[C@@]1(Cc2ccc(F)cc2)[C@H]2c3cc(C(=O)N(C)C)n(CCc4c[nH]c5ccc(OC)cc45)c3C[C@H]2CN1C(=O)c1ccccc1 | 0.325 | -3.84 (inactive) | 1.41 (inactive) | 1.54 (inactive) | 0.883 (inactive) | 1.18 | 0.351 | 1.03 | 1.31 | -1.11 | -1.77 (inactive) | 0.441 | 6.52 (inactive) | 0.1 (inactive) | 1.24 (inactive) | -0.975 (inactive) | 1.87 | -3.45 (inactive) | -3.18 (inactive) | -5.53
CN(C)CCCCCCNC(=O)[C@@H]1C[C@@H]2C(=O)NCC(=O)N2[C@@H]1c1cccc(OCCO)c1 | 1.21 | 0.105 (inactive) | -0.418 (inactive) | -0.549 (inactive) | -0.832 (inactive) | 0.312 | 0.105 | 1.14 | 2.07 | 1.64 | 0.492 (inactive) | 0.169 | 2.11 (inactive) | 0.109 (inactive) | 2.28 (inactive) | 0.253 (inactive) | 0.0964 | 0.438 (inactive) | 0.611 (inactive) | 0.6
CO[C@H]1O[C@H](CO)[C@@H](OC(=O)Nc2cccc(F)c2)[C@H](OC(=O)Nc2ccccc2-c2ccccc2)[C@@H]1OC(=O)Nc1ccccc1-c1ccccc1 | 0.21 | -5.49 (inactive) | -0.579 (inactive) | 0.306 (inactive) | 0.0811 (inactive) | 1.88 | 0.212 | 0.838 | 0.886 | 0.667 | 0.538 (inactive) | 0.257 | 3.1 (inactive) | 2.23 (inactive) | 0.346 (inactive) | 1.68 (inactive) | 0.0437 | -2.45 (inactive) | -0.551 (inactive) | -0.608
CN(C)CCCC[C@@H]1NC(=O)[C@@H]2C[C@H](C(=O)NCCCCCN)[C@H](c3ccc(O)cc3)N2C1=O | -0.286 | 0.202 (inactive) | -0.504 (inactive) | 0.549 (inactive) | 0.304 (inactive) | 1.26 | -0.0639 | 0.424 | 0.901 | -0.631 | 0.195 (inactive) | -0.056 | -0.327 (inactive) | 0.0694 (inactive) | 0.494 (inactive) | -0.0676 (inactive) | -0.431 | -0.487 (inactive) | -0.159 (inactive) | 0.701
[N-]=[N+]=NCc1ccccc1[C@@H]1OC(c2ccc(OCCCO)cc2)=N[C@]1(Cc1ccccc1N=[N+]=[N-])C(N)=O | 0.138 | -1.91 (inactive) | -0.089 (inactive) | -0.128 (inactive) | 0.15 (inactive) | 2.16 | 0.32 | 0.571 | 0.373 | -0.349 | -0.386 (inactive) | 0.636 | 20.5 (active) | 2.68 (inactive) | 1.5 (inactive) | 0.54 (inactive) | -0.0826 | -1.07 (inactive) | -0.527 (inactive) | 0.12
CO[C@H]1O[C@H](CO)[C@@H](OC(=O)Nc2ccc(C(F)(F)F)cc2)[C@H](OC(=O)Nc2ccccc2)[C@@H]1OC(=O)Nc1ccccc1 | 0.534 | -3.7 (inactive) | 0.724 (inactive) | 0.904 (inactive) | -1.01 (inactive) | 1.08 | -0.0538 | 0.146 | -0.0359 | 0.934 | -0.744 (inactive) | -0.407 | 7.34 (inactive) | 1.01 (inactive) | -0.886 (inactive) | 0.863 (inactive) | -0.143 | 0.179 (inactive) | -0.513 (inactive) | -0.468
C=CC[C@]1(C(=O)NCCN2CCOCC2)N=C(c2ccc(OCCCO)cc2)O[C@H]1c1ccccc1N=[N+]=[N-] | 0.038 | -1.76 (inactive) | 0.672 (inactive) | 2.66 (inactive) | -1.37 (inactive) | 1.23 | 0.126 | 0.17 | -0.0097 | 0.255 | 1.39 (inactive) | 0.14 | 30.7 (active) | 28.6 (active) | 2.5 (inactive) | 5.98 (inactive) | -0.106 | -0.798 (inactive) | 1.5 (inactive) | 0.108
Cc1ccc(C(C)CC(O)C2C=CC3C(=O)NC(=O)C3N2Nc2ccccn2)o1 (stereo not given) | -0.0405 | 1.2 (inactive) | -1.31 (inactive) | -0.712 (inactive) | -0.364 (inactive) | -0.585 | 0.0797 | 0.81 | 0.282 | 0.452 | 0.488 (inactive) | -0.154 | 0.494 (inactive) | 0.481 (inactive) | -0.284 (inactive) | 0.606 (inactive) | -0.439 | 0.36 (inactive) | -2.17 (inactive) | -1.52
